Experiment [1] can be described thus: Quantitative High-Throughput drug screen in 47 multiple myeloma cell lines against the NCATS MIPE library collection: H1112_PLB cell viability assay (AID 1918967; note: nearly all actives have a fitted effect of over 30% in size). A digest of the protocol:
(§1)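 We plated 500 myeloma cells per well, pinned in MIPE 4.0 compounds, and incubated for 48 hours at 37C. ATP was then quantified with CellTiter-Glo, with DMSO and media-only wells defining 100% and 0%.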

A short description of experiment [2]: Quantitative High-Throughput drug screen in 47 multiple myeloma cell lines against the NCATS MIPE library collection: KMS12PE_JCRB cell viability assay (AID 1918972). Note: nearly all actives have a fitted effect of over 30% in size. A digest of the protocol: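 Myeloma cell lines, 500 cells per well, exposed to MIPE 4.0 library compounds for 48 h at 37C, 5% CO2. Viability from ATP by CellTiter-Glo luminescence; normalised to DMSO (100%) and media-only (0%) wells.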

Experiment [3] can be described thus: Quantitative High-Throughput drug screen in 47 multiple myeloma cell lines against the NCATS MIPE library collection: KMS20_JCRB cell viability assay (AID 1918973). Note: nearly all actives have a fitted effect of over 45% in size. A digest of the protocol: as §1
The nature of experiment [4]: Quantitative High-Throughput drug screen in 47 multiple myeloma cell lines against the NCATS MIPE library collection: KMS21BM_JCRB cell viability assay (AID 1918974). Particulars: ATP luminescence, 48 h; viability: at 45.8 µM (top of the series) unless noted. A digest of the protocol: as §1
A short description of experiment [5]: Quantitative High-Throughput drug screen in 47 multiple myeloma cell lines against the NCATS MIPE library collection: KMS26_JCRB cell viability assay (AID 1918975). Note: nearly all actives have a fitted effect of over 45% in size. A digest of the protocol:
(§2)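 Inhibition of cell viability is measured here. Each line was plated at 500 cells per well, treated with MIPE 4.0 drugs, kept 48 hours at 37C, then assayed for ATP content by CellTiter-Glo luminescence.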

Experiment [6] in a line: Quantitative High-Throughput drug screen in 47 multiple myeloma cell lines against the NCATS MIPE library collection: MOLP8_DSMZ cell viability assay (AID 1918977). Note: nearly all actives have a fitted effect of over 45% in size. A digest of the protocol: (§3)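 500 cells/well per myeloma line exposed to pinned MIPE 4.0 compounds for 48 h at 37 °C, 5% CO2. Viability read as ATP by CellTiter-Glo luminescence, normalised to DMSO-only (100%) and media-only (0%) wells.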

Experiment [7] in a line: Quantitative High-Throughput drug screen in 47 multiple myeloma cell lines against the NCATS MIPE library collection: NCIH929_DSMZ cell viability assay (AID 1918978). Note: nearly all actives have a fitted effect of over 35% in size. A digest of the protocol:
as §3

Experiment [8] can be described thus: Quantitative High-Throughput drug screen in 47 multiple myeloma cell lines against the NCATS MIPE library collection: MM1S_ATCC cell viability assay (AID 1918980). Note: nearly all actives have a fitted effect of over 45% in size. A digest of the protocol: as §3
The nature of experiment [9]: Quantitative High-Throughput drug screen in 47 multiple myeloma cell lines against the NCATS MIPE library collection: MM1R_ATCC cell viability assay (AID 1918981). Note: nearly all actives have a fitted effect of over 35% in size. A digest of the protocol: as §3
A short description of experiment [10]: Quantitative High-Throughput drug screen in 47 multiple myeloma cell lines against the NCATS MIPE library collection: KMS28PE_JCRB cell viability assay (AID 1918983). Note: nearly all actives have a fitted effect of over 35% in size. A digest of the protocol: as §3
Experiment [11] in a line: Quantitative High-Throughput drug screen in 47 multiple myeloma cell lines against the NCATS MIPE library collection: KMS27_JCRB cell viability assay (AID 1918970). Note: nearly all actives have a fitted effect of over 30% in size. A digest of the protocol:
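Luminescent ATP read-out (CellTiter-Glo, 5 min at room temperature) after 48 h compound exposure of 500 KMS27_JCRB cells per well; DMSO wells define full viability and media-only wells zero.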

A short description of experiment [12]: Quantitative High-Throughput drug screen in 47 multiple myeloma cell lines against the NCATS MIPE library collection: OCIMY1_PLB cell viability assay (AID 1918979). Note: nearly all actives have a fitted effect of over 35% in size. A digest of the protocol:
as §3

The nature of experiment [13]: Quantitative High-Throughput drug screen in 47 multiple myeloma cell lines against the NCATS MIPE library collection: LP1_DSMZ cell viability assay (AID 1918982). Note: nearly all actives have a fitted effect of over 35% in size. A digest of the protocol: as §3
The nature of experiment [14]: Quantitative High-Throughput drug screen in 47 multiple myeloma cell lines against the NCATS MIPE library collection: OCIMY7_PLB cell viability assay (AID 1918987). Note: nearly all actives have a fitted effect of over 65% in size. A digest of the protocol: as §3
The nature of experiment [15]: Quantitative High-Throughput drug screen in 47 multiple myeloma cell lines against the NCATS MIPE library collection: OCIMY5_PLB cell viability assay (AID 1918988). Note: nearly all actives have a fitted effect of over 65% in size. A digest of the protocol:
as §3

Experiment [16] can be described thus: Quantitative High-Throughput drug screen in 47 multiple myeloma cell lines against the NCATS MIPE library collection: KMS12BM_JCRB cell viability assay (AID 1918971). Note: nearly all actives have a fitted effect of over 35% in size. A digest of the protocol:
as §2

Experiment [17] can be described thus: Quantitative High-Throughput drug screen in 47 multiple myeloma cell lines against the NCATS MIPE library collection: L363_DSMZ cell viability assay (AID 1918984). Note: nearly all actives have a fitted effect of over 40% in size. A digest of the protocol:
as §3

Experiment [18] in a line: Quantitative High-Throughput drug screen in 47 multiple myeloma cell lines against the NCATS MIPE library collection: KMS34_JCRB cell viability assay (AID 1918985). Note: nearly all actives have a fitted effect of over 40% in size. A digest of the protocol: as §3
Experiment [19] is described as follows: Quantitative High-Throughput drug screen in 47 multiple myeloma cell lines against the NCATS MIPE library collection: MMM1_PLB cell viability assay (AID 1918976). Note: nearly all actives have a fitted effect of over 35% in size. A digest of the protocol:
as §3

Structures are written as SMILES. Where “and” joins values, the source holds several entries; their conditions need not be identical. Equal entries are not always repeated. Results filed as inconclusive are left out. Calls of active or inactive are those of the source. Calls come from the whole dose curve; as a rule, active = well fitted curve in the direction sought with a large enough effect; inconclusive = small, poorly fitted or top-dose-only effect, or another doubt; inactive = no such curve, though single readings can be large; an effect the other way counts as inactive or inconclusive.
Potency is the fitted concentration of half-maximal effect.

On to `Oc1cccc(-c2nc(N3CCOCC3)c3oc4ncccc4c3n2)c1`, for which the Potency is 9.59 µM (active) in experiment [1]; 0.121 µM (active) in [2]; 0.152 µM (active) in [3]; 0.215 µM (active) in [5]; 0.0152 µM (active) in experiment [6]; 0.0191 µM (active) in experiment [7]. The Potency in experiment [8] was 0.0679 µM (active); in experiment [9] it was 0.0679 µM (active); in [10], 0.0762 µM (active). Moreover, the viability in experiment [4] is 37.2% [at 92.2 µM] (active).
With `Cc1oncc1C(=O)Nc1ccc(C(F)(F)F)cc1`, the Potency in experiment [1] was 14.8 µM (active); in experiment [7], 18.7 µM (active); in experiment [8], 14.8 µM (active); in [13], 10.5 µM (active). Besides, the Potency entry in experiment [11], in experiment [2], in [5], in [12], in experiment [9] and in experiment [14] was “inactive” throughout.
As for `CC(C=CC1=C(C)CCCC1(C)C)=CC=CC(C)=CC(=O)O`, the Potency in experiment [1] was 14.8 µM (active) and 11.8 µM (active); in experiment [11], 3.72 µM (active); in experiment [7], 18.7 µM (active) and 6.62 µM (active); in [8] it was 0.526 µM (active); in [9] it was 14.8 µM (active); in [14] it was 2.64 µM (active). The Potency in experiment [15] was 14.8 µM (active). Also, the Potency entry in experiment [5], in [12] and in experiment [13] was “inactive” throughout.
As to `CC[C@H](Nc1ncnc2nc[nH]c12)c1nc2cccc(F)c2c(=O)n1-c1ccccc1`, the Potency in experiment [1] is 2.64 µM (active); in experiment [16], 18.7 µM (active); in experiment [5], 13.2 µM (active); in experiment [6], 23.5 µM (active); in experiment [7] it was 8.33 µM (active); in experiment [12], 16.6 µM (active). Also, the figures for the Potency in experiment [8], in experiment [14] and in experiment [15] were 0.118 µM (active), 4.69 µM (active) and 20.9 µM (active), respectively. Also, in experiment [4], the Potency result is “inactive”.
`Cn1cnc([N+](=O)[O-])c1Sc1ncnc2nc[nH]c12`: the Potency in experiment [1] is 10.5 µM (active); in [5], 11.8 µM (active); in experiment [7], 16.6 µM (active); in experiment [14] it was 11.8 µM (active). Also, the Potency result in experiment [16], in experiment [6], in [12] and in experiment [10] was “inactive” throughout.
On to `COc1ccc(COc2cc3oc(=O)c4cc(C(C)O)ccc4c3cc2OC)cc1` (stereo not given), for which the Potency in [1] was 7.43 µM (active); in experiment [16], 23.5 µM (active); in experiment [2], 2.64 µM (active); in experiment [5], 11.8 µM (active); in experiment [6] it was 18.7 µM (active); in experiment [7], 26.4 µM (active). For the same compound, the Potency in experiment [8] is 13.2 µM (active); in experiment [10], 23.5 µM (active); in [17], 5.26 µM (active); in experiment [18], 18.7 µM (active); in experiment [15] it was 20.9 µM (active).
In the case of `O=C(O)CCc1ccc(NCc2cccc(Oc3ccccc3)c2)cc1`, the Potency entry in experiment [1], in [11], in [2], in experiment [6], in experiment [7] and in experiment [8] was “inactive” each time. The Potency entry in experiment [9], in experiment [13], in experiment [10], in [17] and in experiment [18] was “inactive” each time.
With `CCn1cc(C(=O)O)c(=O)c2cc(F)c(N3CCNC(C)C3)c(F)c21` (stereo not given), the Potency entry in experiment [1], in [11], in [2], in [3], in experiment [5] and in experiment [6] was “inactive” each time. The Potency result in experiment [7], in experiment [12], in [9], in experiment [13], in [10] and in experiment [17] was “inactive” each time. Also, the Potency result in experiment [18] and in [15] was “inactive” throughout.
As to `CCN(c1ccccc1)c1cc(NC)[n+](C)c(C)n1`, the Potency entry in experiment [1], in experiment [3], in experiment [7], in experiment [12] and in [13] was “inactive” throughout. In addition, the Potency is 6.62 µM (active) in experiment [11]; 0.372 µM (active) in experiment [4]; 2.09 µM (active) in experiment [6]; 16.6 µM (active) in experiment [9]; 26.4 µM (active) in [18].
For `CCN(CC)CCCC(C)Nc1nc(C)cc(Nc2ccc3nc(C)cc(N)c3c2)n1` (stereo not given), the Potency entry in experiment [1], in [13] and in experiment [18] was “inactive” throughout. Moreover, the Potency was 10.5 µM (active) in experiment [11], 16.6 µM (active) in experiment [7] and 8.33 µM (active) in experiment [14].
For the compound `C[C@@H]1CN(Cc2ccc(F)cc2)[C@@H](C)CN1C(=O)c1cc2c(C(=O)C(=O)N(C)C)cn(C)c2cc1Cl`, the Potency was 13.2 µM (active) in experiment [1]; 14.8 µM (active) in experiment [11]; 20.9 µM (active) in [2]; 18.7 µM (active) in [5]; 10.5 µM (active) in experiment [8]; 14.8 µM (active) in experiment [14]. In addition, in experiment [12], the Potency entry was “inactive”.
`COc1nc(-c2ccc3c(c2)OCO3)n(-c2ccc(NC(=O)CSc3ccccc3)cc2)n1`: the Potency entry in [1], in [11], in experiment [2], in experiment [7], in [12] and in experiment [9] was “inactive” in each case. In addition, the Potency entry in experiment [13] and in [18] was “inactive” throughout. Besides, the Potency was 11.8 µM (active) in [5], 7.43 µM (active) in [19] and 14.8 µM (active) in experiment [10].
On to `c1ccc(-c2nn3c(c2-c2ccnc4cc(OCCN5CCOCC5)ccc24)CCC3)nc1`, for which the Potency is 4.18 µM (active) in experiment [1], 26.4 µM (active) in experiment [19] and 23.5 µM (active) in experiment [10]. Further, the Potency entry in [11], in experiment [3] and in experiment [5] was “inactive” each time.
`Cc1cn[nH]c1`: the Potency in [1] was 6.62 µM (active); in experiment [11], 0.264 µM (active); in experiment [2], 0.296 µM (active); in experiment [3], 0.332 µM (active); in experiment [7], 1.18 µM (active); in experiment [12], 1.87 µM (active). Also, the Potency in [8] is 0.332 µM (active); in experiment [9], 0.132 µM (active); in experiment [17], 0.469 µM (active); in [18], 0.0662 µM (active); in experiment [15] it was 0.0093 µM (active).

Usually viability stands for a per cent measure of how many cells are alive, often set against a control.
